# OPRM1-OPRD1 inv: inverse agonists of human mu-delta opioid receptor heterodimerization. AID 504357. P35372+P41143. actives 0.21% (n = 340,000). cell-based MOR-DOR heterodimer luminescence, inverse agonism. inhibition, % at 9.3 µM; in the data active = inhibition above about 22%, passing the limit was not always enough
# HTR5A ag: counter-screen for OPRM1-OPRD1 agonists: human HTR5A agonism; P47898; HTR5A agonist assay, luminescence, cell-based; activation, % at 9.3 µM; actives 0.61% (n = 340,000); AID 504692; in the data active = activation mostly above about 9.5%, no sharp cut-off; inactive = mostly below about 7.6%
# HTR5A inv ag: counter-screen for OPRM1-OPRD1 inverse agonists: human HTR5A inverse agonism | P47898 | HTR5A cell line, luminescence | inhibition, % at 9.3 µM | actives 0.083% (n = 340,000); in the data active = inhibition mostly above about 23%, no sharp cut-off; inactive = mostly below about 18%
# HGIII-sPLA2 inh: Blocks human group III sPLA2 activity | Q9NZ20 | QFRET BODIPY PC-A2 liposome hydrolysis, fluorescence | AID 743126 | actives 0.56% (n = 370,000) | inhibition, % at 12.2 µM;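 active = inhibition above mean plus 3 SD of compounds lying within the high and low control bounds, cut at about 19% in these data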
# OPRM1-OPRD1 ag: agonists of human mu-delta opioid receptor heterodimerization; actives 0.3% (n = 340,000); activation, % at 9.3 µM; cells, OPRM1-OPRD1 heterodimerization, luminescence; in the data active = activation above about 18%
# HTR2A ag: activates the mouse 5-HT2A serotonin receptor; P35363; CHO-K1 mHTR2A beta-arrestin complementation, luminescence; percent of 30 µM serotonin response; activation, % at 7.6 µM; actives 0.66% (n = 360,000); AID 624169;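 active = activation above a run cutoff, the mean activation of all tested compounds plus 3 SD, cut at about 14% in these data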
# MOR ag counter: counter-screen for mouse HTR2A agonists: human mu opioid receptor agonists; shares compounds with HTR2A ag; U2OS OPRM1 beta-arrestin PathHunter, luminescence; DMSO 0%, DAMGO 9.3 µM 100%; activation, % at 9.3 µM; actives 5.3% (n = 2,300);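 active = mean activation above the mean of DMSO-only wells plus 3 SD, cut at about 0.5% in these data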
# Target sequence (P35372 whole entry, looked up): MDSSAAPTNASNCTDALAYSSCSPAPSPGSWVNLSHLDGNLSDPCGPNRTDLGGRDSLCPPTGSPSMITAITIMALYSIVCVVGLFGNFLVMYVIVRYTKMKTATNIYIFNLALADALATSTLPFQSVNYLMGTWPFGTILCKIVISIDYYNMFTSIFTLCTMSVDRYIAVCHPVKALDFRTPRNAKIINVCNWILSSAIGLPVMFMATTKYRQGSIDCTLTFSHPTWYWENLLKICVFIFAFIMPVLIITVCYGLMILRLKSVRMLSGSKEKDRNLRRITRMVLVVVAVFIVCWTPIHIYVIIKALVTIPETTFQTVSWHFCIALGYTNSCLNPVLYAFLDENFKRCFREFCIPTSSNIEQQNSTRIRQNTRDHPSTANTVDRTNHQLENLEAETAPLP
# HTR2A ag conf: confirmation of mouse HTR2A serotonin receptor agonists | shares compounds with HTR2A ag | CHO-K1 PathHunter beta-arrestin recruitment, luminescence; DMSO 0%, 30 µM serotonin 100% | activation, % at 7.6 µM | actives 19% (n = 2,300) | AID 624381;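 active = mean activation across triplicates above the hit threshold derived in the original primary screen, cut at about 15% in these data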
# Hits are given with their value; i = inactive; nt = not tested or not shown. Rows were chosen to be rich in hits. Some 2.2% of all compounds tested hit in one or more screens of this group.
SMILES,OPRM1-OPRD1 inv,HTR5A ag,HTR5A inv ag,HGIII-sPLA2 inh,OPRM1-OPRD1 ag,HTR2A ag,MOR ag counter,HTR2A ag conf
Cc1ccc(S(=O)(=O)N2CCOCC2)cc1C(=O)NCC1CCCO1 (stereo not given),i,i,i,i,i,i,nt,nt
CCN(c1ccc(OC)cc1)S(=O)(=O)c1ccc2c(c1)CCN2C(=O)CCC(=O)O,i,i,i,i,i,14,i,i
CCn1c2ccccc2c2cc(NC(=O)COC(=O)c3ccc(F)cc3Cl)ccc21,nt,nt,nt,i,nt,nt,nt,nt
O=C(CC12CC3CC(CC(C3)C1)C2)N1CCOCC1,i,i,i,i,i,i,nt,nt
CC(=O)c1cccc(OCC(O)CNCC2COc3ccccc3O2)c1 (stereo not given),i,i,i,i,i,26,i,59
Cc1cc(C)c2cc(CN(CCN3CCCC3)C(=O)Nc3ccc(F)cc3)c(=O)[nH]c2c1,i,i,i,i,i,20,i,i
CCOc1ccc(CCNC(=O)C2=C(C)C(=O)OC23CCC(C)CC3)cc1 (stereo not given),i,i,i,i,i,16.3,i,i
CCn1cc(C(=O)O)c(=O)c2ccc(C)nc21,i,i,i,i,i,i,nt,nt
Cc1ccc(C(=O)C2CCN(CC(=O)N3CCCC3)CC2)cc1,nt,nt,nt,i,nt,nt,nt,nt
Cc1nc2c(-c3ccc(F)cc3)cnn2c(N)c1-c1ccccc1,i,i,i,i,i,i,nt,nt
O=C(CCc1ccccc1)N[C@H]1[C@@H](OC(=O)C2CC2)CCC[C@@]12C(=O)N(Cc1ccccc1)c1ccccc12,nt,nt,nt,i,nt,nt,nt,nt
Cc1csc(=O)n1CC(=O)OCc1nnc(-c2ccccc2)o1,i,i,i,i,i,21,i,i
COc1ccc(C2Nc3ccccc3NC3=C2C(=O)CC(C)(C)C3)cc1OC (stereo not given),i,i,i,i,i,17,0.7,i
OC(c1ccc(F)cc1)c1nc(-c2cccc(C(F)(F)F)c2)cs1 (stereo not given),nt,nt,nt,i,nt,23,i,i
CN1C(=O)C2(c3ccccc31)c1c(oc3ccccc3c1=O)C(=O)N2CCO (stereo not given),i,i,i,i,i,i,nt,nt
CSCCCc1cn([C@@H](CO)C(=O)NCCCCCCCCCCC(=O)N2CCNCC2)nn1,i,i,i,i,i,24,i,i
Cc1c(C#N)c(N)nc(Cl)c1C#N,i,i,i,i,i,i,nt,nt
CCOc1ccc(CSC(=N)N)cc1,i,i,i,i,i,i,nt,nt
Cc1nc(SCC(=O)NCCc2ccc(Cl)cc2)nc(C)c1C,i,i,i,i,i,15,i,i
CC(NC(=O)Nc1nnc(C(F)(F)F)s1)(C(F)(F)F)C(F)(F)F,i,i,i,i,i,16,i,i
CCN(CC(=O)Nc1c(F)cccc1F)C(=O)c1ccc(N2CCCCC2)c([N+](=O)[O-])c1,i,i,i,i,i,15,0.7,i
CN(CC(=O)NC1CC1)S(=O)(=O)c1ccc(F)cc1,i,i,i,i,i,i,nt,nt
O=[N+]([O-])c1c(Nc2ccccc2)ccc2nonc12,i,i,i,i,i,23,i,i
CC(OCC(O)CNCC1COc2ccccc2O1)c1ccc(Cl)cc1 (stereo not given),i,i,i,i,i,i,nt,nt
O=C(CSc1nnc(Cc2cccs2)n1-c1ccccc1)Nc1ccccc1-c1ccccc1,nt,nt,nt,i,nt,nt,nt,nt
SMILES,OPRM1-OPRD1 inv,HTR5A ag,HTR5A inv ag,HGIII-sPLA2 inh,OPRM1-OPRD1 ag,HTR2A ag,MOR ag counter,HTR2A ag conf
O=C(Nc1ccc(S(=O)(=O)N2CCCCCC2)cc1)c1ccco1,i,i,i,i,i,15,i,i
Cc1ccc2c(C)c(C(=O)Nc3c(C)n(C)n(-c4ccccc4)c3=O)oc2c1C,i,i,i,i,i,17,i,40
Cc1c(Cl)c(-c2n[nH]c(=S)n2CC(C)C)nn1C,i,i,i,i,i,i,nt,nt
O=C(NC(=S)Nc1ccccc1[N+](=O)[O-])c1ccccc1Cl,i,i,i,i,i,i,nt,nt
CC(C)C[C@H](NC(=O)N1CCn2c1nc1ccccc12)C(=O)NCc1ccccc1,nt,nt,nt,i,nt,15.4,nt,i
CN(Cc1ccccc1)C(=O)COC(=O)c1cc(NS(=O)(=O)c2cccs2)ccc1O,i,i,i,i,i,21,i,i
COc1ccc(CCNC(=O)CC2SC(=NCc3ccccc3OC)NC2=O)cc1 (stereo not given),i,i,i,i,i,i,nt,nt
COc1cc2c(cc1OC)-c1cc(Nc3ccccc3C)nc(=O)n1CC2,i,i,i,i,i,18,i,i
COC(=O)C1CN(C2CCCC2)CCS(=O)(=O)N1Cc1ccc(F)cc1 (stereo not given),nt,nt,nt,i,nt,nt,nt,nt
CCOC(=O)[C@@]12CN(C(=O)OC(C)(C)C)CC=C1N(Cc1ccc(OC)cc1)C(=O)[C@H]2CC(=O)NCCCOC,nt,nt,nt,i,nt,nt,nt,nt
CC(C)c1nc(SCC(=O)NCC2CCCO2)c2c(=O)n(C)c(=O)n(C)c2n1 (stereo not given),i,i,i,i,i,28,i,i
O=C(Nc1cccc2nsnc12)c1ccc(-c2cccc(Cl)c2)o1,i,i,i,i,i,16,i,i
COc1ccc(C2NC(=S)N(Cc3ccc(Cl)cc3)C(C)=C2C(C)=O)cc1 (stereo not given),nt,nt,nt,i,nt,nt,nt,nt
COc1ccc2cc(/C=N/NC(=O)CN(c3ccccc3C)S(=O)(=O)c3ccccc3)c(Cl)nc2c1,i,i,i,i,i,16,i,i
O=C(NCCCN1CCCC1=O)c1cccc(S(=O)(=O)N2CCN(c3ccccc3)CC2)c1,i,i,i,i,i,i,nt,nt
O=C(CN1CCN(c2cccc(Cl)n2)CC1)N1CC(O)CO1 (stereo not given),i,i,i,i,i,27,i,i
O=c1[nH]c2cc(C(F)(F)F)ccc2n1-c1cc(C(F)(F)F)ccc1O,i,i,i,i,i,15,0.6,i
OC(c1ccccc1)(c1ccccc1)c1cnc2ccccn12,nt,nt,nt,i,nt,nt,nt,nt
COc1ccc(C(O)c2nc(-c3cccc(O)c3)cs2)cc1 (stereo not given),nt,nt,nt,i,nt,17,i,i
O=C(Nc1nc2ncccn2c1-c1ccc(F)cc1)c1ccc(F)cc1,nt,nt,nt,i,nt,nt,nt,nt
